In the library only some 28% were active in any assay of this set; here they are far more common.
CYP2C19 act: cytochrome P450 2C19 (human) activation | recombinant CYP2C19, luciferin-H EGE luminescence; hits give high values; 0 = fully inhibited enzyme, 1 = untreated enzyme | activation factor at 5 µM | 96,000 tested, under 10 active;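 active = activation factor of at least 2 at 5 µM in the primary screen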;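 also: 0 = wells with 2.5 mM tranylcypromine and 1 = vehicle-only wells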
DAT uptake mod: changed human dopamine transporter uptake under cocaine IC80 | Q01959 | LLC-PK1 hDAT cells, [14C]-dopamine uptake with cocaine IC80; actives deviate in either direction | B-score at 10 µM | 110,000 compounds, 1.3% hits | AID 449768;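 active = Z score or B-score, a plate-position-corrected score, falls beyond the plate's 99.7% confidence bounds, in either direction; inactive = both scores lie inside the 99.7% bounds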;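 also: scored against the spread of the other compound wells on the same plate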
Target sequence (Q01959 whole entry, looked up): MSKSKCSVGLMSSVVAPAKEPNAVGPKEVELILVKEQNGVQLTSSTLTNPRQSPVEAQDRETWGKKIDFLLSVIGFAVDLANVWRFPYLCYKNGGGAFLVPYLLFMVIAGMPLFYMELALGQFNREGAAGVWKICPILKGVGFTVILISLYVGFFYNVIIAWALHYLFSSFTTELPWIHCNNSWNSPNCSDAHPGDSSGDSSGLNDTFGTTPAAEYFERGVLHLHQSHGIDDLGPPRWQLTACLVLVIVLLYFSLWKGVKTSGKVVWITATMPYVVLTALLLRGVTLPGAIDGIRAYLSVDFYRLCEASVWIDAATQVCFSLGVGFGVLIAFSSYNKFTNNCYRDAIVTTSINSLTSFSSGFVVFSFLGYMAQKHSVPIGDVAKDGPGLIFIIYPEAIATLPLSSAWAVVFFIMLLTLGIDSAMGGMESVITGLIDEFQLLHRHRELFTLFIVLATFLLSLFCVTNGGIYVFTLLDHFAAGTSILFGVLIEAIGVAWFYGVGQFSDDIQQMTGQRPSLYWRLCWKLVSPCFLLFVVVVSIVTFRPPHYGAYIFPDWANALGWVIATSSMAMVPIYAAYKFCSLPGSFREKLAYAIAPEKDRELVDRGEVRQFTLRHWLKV
CYP2C19 inh: inhibitors of human CYP2C19 | 96,000 compounds, 21% hits | P33261 | inhibition, % at 5 µM | CYP2C19 Supersomes, luciferin-H EGE luminescence, 30 min;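 active = CYP2C19 inhibition above a set limit at 5 µM in the primary screen, cut at about 50% in these data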;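 also: plate controls were negative control wells for no effect and 2.5 mM tranylcypromine positive control for full effect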
D1 mod: allosteric modulators of human D1 dopamine receptor; P21728; HEK293 D1, CRE-luciferase, dopamine EC30 potentiation; actives deviate in either direction; B-score at 10 µM; 58,000 compounds, 5.9% hits; AID 641;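 active = luminescence count or its row- and column-corrected plate score outside the 99.7% band of the plate's sample wells, on either side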
CYP2C9 inh: human CYP2C9 inhibition; P11712; CYP2C9 Supersomes, luciferin-H conversion, luminescence; inhibition, % at 5 µM; 96,000 compounds, 20% hits;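 active = blocking of liver enzyme CYP2C9 beyond about 50% at 5 µM, limit read from the data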
CYP2C9 act: increases human cytochrome P450 2C9 activity. P11712. recombinant CYP2C9, luciferin-H conversion, luminescence; hits give high values; factor 1 = untreated enzyme, 0 = blocked. activation factor at 5 µM. 96,000 compounds, 1.4% hits;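 active = activation factor of 2 or more for CYP2C9 at a 5 µM dose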;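 also: 0 = sulfaphenazole-blocked wells and 1 = vehicle-only wells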
Numbers without * were called inactive; nt = no result given.

SMILES	CYP2C19 act	DAT uptake mod	CYP2C19 inh	D1 mod	CYP2C9 inh	CYP2C9 act
CCOc1cc(C)c(Cl)cc1S(=O)(=O)N1CCCC1	0.6	-0.127	37.1	-0.593	-60.2	1.6
C=CCSc1nncn1/N=C/c1ccc(OC)cc1	0.2	-2.13	81.6*	-0.173	35.9	0.6
COCCCNC(=O)CN(c1cc(OC)ccc1OC)S(=O)(=O)c1ccccc1	0.4	0.793	56.1*	0.189	59.3*	0.4
COc1ccc(/C=C/C(=O)c2ccccc2O)cc1CN1CCOCC1	0.4	0.0218	57.8*	nt	43.8	0.6
CCCc1cc(=O)[nH]c(SCC(=O)NC)n1	0.9	0.000924	7.5	nt	15.8	0.8
Cc1ccn2cc(CNS(=O)(=O)c3ccc(Cl)s3)nc2c1	0.7	-0.362	29.7	-0.0631	22.9	0.8
CCOC(=O)C1=C(Cc2ccc(F)cc2)C(=O)c2ccccc2C1=O	0.1	-0.0264	87.3*	nt	41.7	0.6
COc1ccc(C2=CC(c3sccc3C)n3nnnc3N2)cc1 (stereo not given)	0.2	-0.401	82.1*	0.161	91.4*	0.1
COc1ccc(C2C(C(=O)N3CCN(c4ccccn4)CC3)CC(=O)N2c2ccc(OC)cc2)cc1 (stereo not given)	nt	0.0802	nt	-3.08*	nt	nt
COC(CNC(=O)c1cc(C)nn1-c1ccccc1)OC	0.9	-0.499	6.0	nt	6.8	0.9
NC(=O)NC(=O)CSc1nnc(-c2ccco2)n1Cc1ccccc1	1	-0.0345	-0.1	nt	5.7	0.9
CC(=O)OCC1OC(Sc2cccc3cccnc23)C(OC(C)=O)C(OC(C)=O)C1OC(C)=O (stereo not given)	1	-0.0328	-0.9	nt	4.7	1
COc1cccc(/C=C/C(=O)c2ccc[nH]2)c1	0.3	nt	69.8*	nt	17.0	0.8
Cc1ccccc1N(CC(=O)NCCSCc1ccco1)S(C)(=O)=O	0.3	0.498	74.5*	0.411	67.5*	0.3
CCOc1ccc(OCC)c(NC(=O)C2CCN(S(=O)(=O)c3cccc4nonc34)CC2)c1	0.9	-0.471	12.3	nt	10.6	0.9
COc1ccccc1NC(=O)CN1CCN(CC(=O)Nc2cc(NC(C)=O)ccc2OC)CC1	0.6	0.851	40.7	-0.228	24.2	0.8
O=C1O[C@@H]([C@H](O)CO)C(O)=C1O	nt	0.00532	nt	nt	nt	nt
COc1ccc2oc(=O)c(C(=O)N3CCN(c4ccccc4)CC3)cc2c1	0.7	3.42*	29.8	-0.712	32.4	0.7
CCOC(=O)C1CCN(C(=O)NC23CC4CC(CC(C4)C2)C3)CC1	0.5	0.0333	48.2	-0.0305	11.1	0.9
COC(=O)C1C(=O)C=C(N2CCOCC2)CC1(C)C (stereo not given)	1.2	-0.17	-16.5	-0.746	-18.7	1.2
COc1cccc(C2=CC(=O)CC(c3ccco3)C2)c1 (stereo not given)	nt	0.0596	nt	nt	nt	nt
Cc1cccc(N(C)C(=O)CCS(=O)(=O)c2cccc3nonc23)c1	0.1	0.5	94.0*	-0.697	20.2	0.8
COc1ccc(-c2cc(CN3C(=O)c4ccccc4C3=O)on2)cc1	nt	-0.488	nt	nt	nt	nt
COCCn1c(SCC(=O)Nc2ccc(Cl)cn2)nc2ccccc21	0.1	-0.317	89.9*	nt	-24.3	1.2
CC(C)(C)n1nnnc1C(c1ccccc1F)N1CCN(C2CCCC2)CC1 (stereo not given)	1.1	-0.385	-9.1	-0.14	3.2	1
SMILES	CYP2C19 act	DAT uptake mod	CYP2C19 inh	D1 mod	CYP2C9 inh	CYP2C9 act
Cc1ccc(NC2=NC3(CCCCC3)N=C(N)N2)c(C)c1	0.9	-0.696	5.0	-4.11*	0.9	1
Cc1cc(C)cc(NC(=O)c2ccc(CNc3c(N4CCOCC4)c(=O)c3=O)cc2)c1	1.2	2.23	-15.6	nt	-7.2	1.1
Cc1cc(S(=O)(=O)NC(C)C)ccc1OCC(=O)N1CCOCC1	0.9	-2.2	12.3	nt	29.3	0.7
COc1cc(OC)cc(C(=O)N2c3ccc(F)cc3CCC2C)c1 (stereo not given)	0.5	1.84	53.5*	2.17	20.5	0.8
CCCOC(=O)CCn1c(=S)oc2ccccc21	0.1	0.309	89.7*	0.0815	43.4	0.6
Cc1cc(C)cc(NC(=O)C2(c3ccccc3)CC2(Cl)Cl)c1 (stereo not given)	0.7	-0.889	27.8	nt	42.7	0.6
Cc1ccccc1Cn1cnc2c(cnn2C(C)(C)C)c1=O	0.3	0.33	67.5*	2.1	26.7	0.7
CCCCn1c(SCC(N)=O)nnc1-c1ccco1	0.9	-0.101	8.4	1.47	12.6	0.9
O=C(c1ccccc1Oc1ccccc1)N1CCN(c2ccccc2)CC1	0	-0.129	95.9*	-1.67	97.7*	0
O=C(NCCN1CCN(c2ccccc2)CC1)C1CCN(S(=O)(=O)c2cccc3nonc23)CC1	0.5	-0.471	52.2*	-1.44	-14.2	1.1
O=C(c1ccc(CNc2c(N3CCOCC3)c(=O)c2=O)cc1)N1CC=C(c2ccccc2)CC1	0.6	-1.03	43.4	nt	59.2*	0.4
Cc1noc(C)c1COC(=O)CCC(=O)c1ccc(F)cc1	0.7	-0.146	30.1	0.63	11.4	0.9
N#C/C(=C\c1ccc(-c2cccc(Cl)c2)o1)C(=O)Nc1cccc2cccnc12	1	-1.22	-1.5	nt	-26.2	1.3
COc1ccccc1NC(=O)CSc1nc2ccccc2cc1Cc1ccccc1	0	-0.217	99.1*	nt	55.2*	0.4
CN1CCN(C(=O)C2=C[C@H](c3ccccc3)C[C@H](OCc3ccc(CO)cc3)O2)CC1	nt	1.42	nt	nt	nt	nt
CC(=O)N(Cc1ccc(F)cc1)C1=C(NCCc2ccccc2)C(=O)c2ccccc2C1=O	0	-0.0979	98.7*	nt	95.4*	0
O=C(OC(C(=O)O)C(OC(=O)c1ccccc1)C(=O)NCc1ccccc1)c1ccccc1 (stereo not given)	1.1	-0.113	-9.4	nt	-14.0	1.1
Cn1cc(/C=N/n2cnc3scc(-c4ccccc4)c3c2=O)c2ccccc21	0.9	0.618	12.2	-0.0599	42.5	0.6
Cn1nccc1/C=C(/C#N)S(=O)(=O)c1ccccc1	0.7	-0.806	29.6	nt	18.2	0.8
COc1ccc(CNC(=O)C(C)N(Cc2ccco2)C(=O)c2snc(C(N)=O)c2N)cc1 (stereo not given)	0.2	1.06	84.8*	0.244	63.9*	0.4
COc1ccccc1NC(=O)CSc1nc2ccccc2n1C(C)=O	0.6	0.804	39.6	nt	45.1	0.5
CCn1cc(/C=C(/C#N)S(=O)(=O)c2ccccc2)cn1	0.7	0.0339	31.1	-0.275	-203.9	3*
Cc1ccc(NC(=S)NCc2cccs2)cc1	0.4	0.00314	57.4*	nt	28.9	0.7
CCOc1ccc(CCNC(=O)C2CCN(S(=O)(=O)N3CCOCC3)CC2)cc1OCC	1.1	0.0583	-7.3	0.465	-11.7	1.1
CCN(CC)C(=O)CSc1ncnc2c(-c3cccs3)nsc12	0.7	-0.267	30.2	1.7	44.6	0.6
O=C(CC(NS(=O)(=O)c1ccc(Cl)cc1)c1ccco1)NCc1cccnc1 (stereo not given)	0.1	0.454	88.0*	0.122	70.3*	0.3
O=c1cc(CSc2nnnn2-c2ccccc2)nc2scc(-c3ccccc3)n12	0.6	0.111	38.1	0.0757	44.8	0.6
